# Measurements from PubChem BioAssay AID493240 (Broad Institute, 2011).
# Out of some 1,300 compounds screened, about 270 (21%) were called active. How the calls were made is not given here. These entries were drawn from the full list. Entries with a potency or affinity are not part of this list.
# Test: SK-MEL-5 parental cell viability loss, dose response, orthogonal assay for MITF inhibitor project, CellTiter-Glo, cherry-picked, set 3 (AID 493240)
# Details: SK-MEL-5 viability, ATP luminescence (CellTiter-Glo), 24 h; series mostly up to 35 µM
row,SMILES,outcome
1,Cc1ccc(-c2cn3cc(C)ccc3n2)cc1,inactive
2,O=C(O)c1cccc(NC(=S)N/N=C/c2ccccn2)c1,inactive
3,CC1=NOC(=O)/C1=C\c1ccc(-c2cccc(Cl)c2)o1,inactive
4,CC(C)[C@H](NC(=O)OC(C)(C)C)c1nnc(S(=O)(=O)Cc2c(F)cccc2Cl)o1,inactive
5,C/C(=N\NC(=O)C1COc2ccccc2O1)c1ccccn1 (centres undefined),inactive
6,Cc1cc(C)c2c(N)c(C(=O)Nc3ncc(C)s3)sc2n1,inactive
7,CC(OC(=O)c1ccc([N+](=O)[O-])s1)C(=O)NC1CCCCC1C (centres undefined),inactive
8,Clc1c(-c2ccccc2)nc2ccccn12,inactive
9,Cn1nnnc1Sc1ncnc2scc(-c3ccc[nH]3)c12,inactive
10,C=C1CCC[C@]2(C)C[C@H]3OC(=O)C(CN4CCCCC4CO)[C@H]3CC12 (some centres undefined),inactive
11,COc1cc(/C=N/NS(=O)(=O)c2ccc3ccccc3c2)ccc1OCc1ccc(C(=O)O)cc1,inactive
12,CCOc1cc(/C=C2/NC(=S)NC2=O)ccc1OCc1ccc([N+](=O)[O-])cc1,inactive
13,CCOc1cc(/C=N/Nc2cccc(C(=O)O)c2)ccc1OC(=O)c1ccccc1,inactive
14,COc1cc(/C=N/NS(=O)(=O)c2ccc(C)cc2)ccc1OCc1cccc(C(=O)O)c1,inactive
15,O=C(Cn1nnc(-c2ccccc2Cl)n1)N1CCCCC1,inactive
16,CC(C)OC(=O)CSc1nc2cc3c(cc2cc1C#N)OCO3,inactive
17,CCOc1ccc(OCc2ccc(C(=O)N/N=C(\C)c3ccccn3)cc2)cc1,inactive
18,C/C(=N\NC(=O)Cc1ccc(Cl)cc1)c1ccccn1,inactive
19,O=C(Nc1nc2ccccc2s1)Nc1ccc(F)cc1F,inactive
20,O=C(Nc1ccccc1)O/N=C/c1ccc(F)cc1,inactive
21,O=C(N/N=C/c1ccccc1)c1ccco1,inactive
22,CCC(=O)OCCNc1cc(Sc2nc3ccccc3[nH]2)c2nonc2c1[N+](=O)[O-],inactive
23,Cc1cc(C)nc(S/C=C/C(=O)c2ccccc2F)n1,inactive
24,CC(=O)N/C(N)=N/c1nc2cc(C)ccc2o1,inactive
25,COc1ccccc1N1CCN(/N=C/c2ccc([N+](=O)[O-])cc2)CC1,inactive

row,SMILES,outcome
1,CN(c1ccc(O)cc1)c1nc(O)c(C2=c3ccccc3=NC2=O)s1,inactive
2,CCOC(=O)C1CCCN(C(=O)C2CCN(S(=O)(=O)CC)CC2)C1 (centres undefined),inactive
3,Nc1ccc(-c2nc3ccc(C(=O)O)cc3s2)cc1,inactive
4,Cn1c(COc2ccccc2)nc2ccccc21,inactive
5,COCc1nc(-c2ccc(-c3ccccc3)nc2OC)no1,inactive
6,Brc1cccc(/C=N/Nc2nn[nH]n2)c1,inactive
7,CC(C)=CCc1c(O)ccc2c1OC(c1ccc(O)c(O)c1)CC2=O (centres undefined),inactive
8,O=C(Nc1cc2c(cc1Cl)OCCO2)c1ccco1,inactive
9,COc1ccc(-n2c(C)cc(C(=O)CCl)c2C)cc1,inactive
10,CCOc1ccc(-n2c(C)cc(C(=O)CCl)c2C)cc1,inactive
11,CCN(CC)CC(=O)Nc1scc2c1c(=O)oc1ccccc12,inactive
12,CCN(Cc1ccc(OC)c(F)c1)C(=O)CCl,inactive
13,COc1ccccc1N(C(=O)CCl)c1cn(C(C)=O)c2ccccc12,inactive
14,O=C(c1ccc(F)cc1)C(CN1CCOCC1)c1ccccc1 (centres undefined),inactive
15,Cn1nnnc1Sc1ncnc2scc(-c3ccc(F)cc3)c12,inactive
16,Cn1nnnc1Sc1ncnc2scc(-c3ccsc3)c12,inactive
17,O=C(NC1=NCCS1)c1ccc(Cl)c(Cl)c1,inactive
18,O=C(Nc1ccc2nc(-c3ccccc3)[nH]c2c1)c1ccco1,inactive
19,COc1ccc(C(=O)/C=C/Nc2ccccn2)cc1,inactive
20,O=C(/C=C\Nc1ccc2c(c1)OCO2)c1ccccn1,inactive
21,CCN(CC)Cc1c(O)ccc2c1O/C(=C\C=C\c1ccccc1)C2=O,inactive
22,Cc1cc(/C=C(\C#N)C(=O)O)c(C)n1CC(C)C,inactive
23,CN(C)c1ccc(/C=N\NC(=O)c2cccc3cc[nH]c23)cc1,inactive
24,Cc1ccc(-c2nc(C#N)c(NCc3ccco3)o2)cc1,inactive
25,O=C(Nc1ccc2oc(-c3cccnc3)nc2c1)c1ccc([N+](=O)[O-])o1,inactive

row,SMILES,outcome
1,Cc1cc(NC(=O)c2ccc([N+](=O)[O-])o2)ccc1NC(=O)c1ccco1,inactive
2,COc1ccccc1/C=C/C=N/NC(=O)c1cccs1,inactive
3,Cc1ccccc1OCC(=O)Nc1cccc(C(=O)O)c1,inactive
4,CC(C)c1ccc(/C=C2\SC(=S)N(CCC(=O)N3CCCCC3CCO)C2=O)cc1 (centres undefined),inactive
5,CN(C)S(=O)(=O)c1cccc(NC(=O)CSc2nc3c(cc2C#N)C(=O)CC(C)(C)C3)c1,inactive
6,O=C(CCC(=O)c1ccc[nH]1)c1ccc(Cl)cc1,inactive
7,CCOC(=O)N1CCN(C(=O)c2ccc(Cn3c(=S)[nH]c4ccc(Br)cc4c3=O)cc2)CC1,inactive
8,C=CCNc1nc(-c2ccccn2)nnc1-c1ccccc1,inactive
9,Cc1cc(C)c2nc3nc(C)cc(C)c3c(N)c2c1,inactive
10,N#C/C(=C\C=C\c1ccccc1[N+](=O)[O-])C(=O)NCc1ccccc1,inactive
11,Cc1cc(Cl)ccc1OCCCC(=O)N1CCOCC1,inactive
12,Cc1cccc(N(O)C(=O)Nc2cccc(Cl)c2)c1,inactive
13,Nc1c(-c2ccccc2)cnc2c(-c3ccccc3)cnn12,inactive
14,CC(=O)c1ccc(Sc2nnnn2-c2ccccc2)c([N+](=O)[O-])c1,inactive
15,Cc1ccc(-c2noc(-c3ccno3)n2)cc1,inactive
16,Cc1cc(-n2c(C)cc(C(=O)CCl)c2C)no1,inactive
17,Cc1ccc(OCCCCN2CCCCC2)c(Br)c1,inactive
18,Clc1ccccc1CSc1nnc(-c2ccncc2)o1,inactive
19,c1ccc(C[n+]2cccc3c4ccccc4ccc32)cc1,inactive
20,CC1(C)Cc2c(sc(NC(=O)c3ccc4ncsc4c3)c2C(N)=O)C(C)(C)N1,inactive
21,CS(=O)(=O)c1ccc2nc(NC(=O)c3ccccc3)sc2c1,inactive
22,CCCN(CCC)C1=CC(=[N+]2CCCC2)CC(C)(C)C1,inactive
23,Cc1nc(Sc2nnnn2C)c2c3c(sc2n1)CCC3,inactive
24,COC(=O)c1ccc(-n2c(C)cc(C(=O)CCl)c2C)cc1,inactive
25,Cc1ccc2c(c1)COc1c3ccc(C(=O)O)cc3nn1-2,inactive

row,SMILES,outcome
1,Nc1c(-c2ccc(Cl)cc2)nnn1-c1ccccc1,inactive
2,Nc1ccc(-c2cc3ccccc3c(=O)o2)cc1,inactive
3,Cc1ccc(NC(=O)c2cc(N3C(=O)C=CC3=O)ccc2N2CCOCC2)cc1,inactive
4,COc1cc(OC)cc(-c2oc(=O)c3cc(OC)c(OC)cc3c2C(F)(F)F)c1,inactive
5,O=C1c2ccccc2CN1c1ccccc1,inactive
6,Cn1c(/C=C/c2cccc([N+](=O)[O-])c2)c([N+](=O)[O-])c(=O)n(C)c1=O,inactive
7,O=C(O)c1cccc(NC(=O)c2cccc(NC(=O)C3CCCO3)c2)c1 (centres undefined),inactive
8,Oc1cc(NCCN2CCOCC2)cc2cccnc12,inactive
9,N#Cc1nc(/C=C/c2ccccc2)oc1NCCCN1CCOCC1,inactive
10,CC(C)(C)c1cc(NCCCn2ccnc2)n2ncc(-c3ccccc3)c2n1,inactive
11,O=c1c(Cl)c(Cl)cnn1Cc1ccc(F)cc1,inactive
12,Cc1c(NC(=O)C(C)OC(=O)c2ccc([N+](=O)[O-])s2)c(=O)n(-c2ccccc2)n1C (centres undefined),inactive
13,Cc1cc(Sc2ncnc(N)c2[N+](=O)[O-])ncn1,inactive
14,Cc1ccc(OCC(=O)Nc2ccccc2F)cc1,inactive
15,Fc1cccc(Cl)c1CSc1nnc(-c2ccncc2)o1,inactive
16,CN(CCC#N)C(=O)COC(=O)c1ccccc1C(=O)c1ccc(Cl)c([N+](=O)[O-])c1,inactive
17,CCOC(=O)N1C(=O)[C@](CC)(c2ccccc2)N1C(=O)OCC,inactive
18,CC(C)C(=O)Nc1cccc(NC(=O)c2cc3ccccc3o2)c1,inactive
19,Cc1ccc(NC(=O)c2cc3ccccc3oc2=O)cc1S(=O)(=O)N(C)C,inactive
20,Cc1ccc(S(=O)(=O)Nc2cccc3cccnc23)cc1,inactive
21,COc1ccc(N/N=C/c2c(C(=O)O)ccc3ccccc23)cc1,inactive
22,CC1C/C(=C\c2cccnc2)C(=O)/C(=C/c2cccnc2)C1 (centres undefined),inactive
23,C=C1C(=O)C=C[C@]2(C)C[C@@H]3OC(=O)[C@](C)(O)[C@H]3C[C@@H]12,inactive
24,Cc1ccc2nc(NC(=O)c3ccc(Br)o3)sc2c1,inactive
25,CC(C)C(NC(=O)OCc1ccccc1)C(=O)OCC(=O)N1CCCCC1 (centres undefined),inactive

row,SMILES,outcome
1,CCOC(=O)c1ccc(NC(=O)Cc2cccs2)cc1,inactive
2,CCc1ccc(Nc2nc(C)cc(C)n2)cc1,inactive
3,CCOC(=O)c1ccc(NC(=O)c2nc(S(=O)(=O)Cc3ccccc3)ncc2Cl)cc1,inactive
4,Cc1cc(O)ccc1Nc1nc(-c2cccnc2)cs1,inactive
5,Cc1c(C#N)c(O)n(CCO)c(=O)c1N=Nc1ccc2c(c1)COC2=O,inactive
6,N#Cc1cnc2sc3ccccc3n2c1=N,inactive
7,O=C(NCCSc1ccccc1)c1ccccc1F,inactive
8,COCn1c(COc2ccccc2)nc2ccccc21,inactive
9,O=C(N/N=C/c1cccc(Oc2ccc([N+](=O)[O-])cc2[N+](=O)[O-])c1)c1cncc(Br)c1,inactive
10,CN(C)c1ccc(NC(=O)Nc2ccc3c(c2)nnn3C)cc1,inactive
11,CC1Cc2ccccc2N1C(=O)c1ccc(Br)o1 (centres undefined),inactive
12,O=C(c1cc2ccccc2oc1=O)N1CCN(c2ncccn2)CC1,inactive
13,CN(c1cccc(NC(=O)COc2ccc(Cl)cc2Cl)c1)S(C)(=O)=O,inactive
14,Cc1ccc(OCC(=O)Nc2cccc(C)n2)c(C)c1,inactive
15,CCOc1ccccc1-c1nc(-c2ccc(C)nc2OC)no1,inactive
16,C=CCNC(=O)c1ccc2nc(Cc3ccc(OC)cc3)oc2c1,inactive
17,O=C(Nc1nc2cc3c(cc2s1)OCO3)C1=COCCO1,inactive
18,CCOCCCNC(=O)/C(C#N)=C/c1ccc(Cl)c([N+](=O)[O-])c1,inactive
19,O=C(/C=C/c1ccc(Cl)cc1)c1ccc([N+](=O)[O-])o1,inactive
20,Cc1nc2cc(NC(=O)Nc3cccc([N+](=O)[O-])c3)ccc2n1C,inactive
21,O=C(Cc1ccccc1)Nc1ccc(NC(=O)c2ccco2)nc1,inactive
22,CN(C)/C=N/c1ncc(C(=O)c2ccccc2)s1,inactive
23,C=C1C(=O)O[C@@]23[C@H]1CC[C@@H](C)[C@@H]2CC[C@@]1(C)O[C@@H]31,inactive
24,COc1ccc2oc3ccc(OC)cc3c(=O)c2c1,inactive
